Shown is part of a subset that was picked to be rich in hits.
Shiga toxin inh – inhibitors of Shiga toxin in Vero cells; AID 2315; Vero cells, Shiga toxin protein synthesis inhibition reporter; 290,000 compounds, 9.2% hits; inhibition, % at 38.7 µM; in the data active means inhibition mostly above about 28%, no sharp cut-off; inactive means mostly below about 43%; further: 0% is about no effect
LmPK inhibitor – LmPK (Leishmania mexicana) enzyme inhibition; Q27686; purified LmPK, Kinase-Glo ATP luminescence, 1 h; Potency, µM (titrated, usually from 57.5 µM), for inactives: top-dose activity change, negative = inhibition, usual class: inhibitors; 290,000 compounds, 0.37% hits; AID 1721; further: potency means the concentration at half of the fitted maximal effect; on the % scale 0 is the no-effect control and ±100 the full control effect
Target sequence (Q27686 whole entry, looked up): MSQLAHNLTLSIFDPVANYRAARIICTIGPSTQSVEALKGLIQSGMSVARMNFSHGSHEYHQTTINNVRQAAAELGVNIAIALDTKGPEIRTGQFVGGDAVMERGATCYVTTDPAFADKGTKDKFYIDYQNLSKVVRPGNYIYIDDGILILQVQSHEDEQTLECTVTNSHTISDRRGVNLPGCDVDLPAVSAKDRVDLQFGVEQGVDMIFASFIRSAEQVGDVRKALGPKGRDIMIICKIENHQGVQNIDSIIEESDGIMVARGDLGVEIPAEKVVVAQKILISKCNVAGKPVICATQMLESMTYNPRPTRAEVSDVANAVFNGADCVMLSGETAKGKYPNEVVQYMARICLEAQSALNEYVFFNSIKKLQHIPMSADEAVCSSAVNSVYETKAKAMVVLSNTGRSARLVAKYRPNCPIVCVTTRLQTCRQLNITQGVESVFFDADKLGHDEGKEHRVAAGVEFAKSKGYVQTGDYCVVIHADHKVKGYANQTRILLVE
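Purified LmPK (0.1 nM) converted ADP (0.1 mM) to ATP with PEP (0.5 mM) in imidazole buffer pH 7.2 with KCl and MgCl2, 1 h at room temperature. ATP was read by Kinase-Glo luminescence; data normalized to uninhibited and no-enzyme controls.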
Sm TGR inh – S. mansoni TGR enzyme inhibition. Q962Y6. purified TGR, DTNB reduction, TNB absorbance 405 nm. Potency, µM (doses to about 114 µM), for inactives: top-dose activity change, negative = inhibition, most hits filed as inhibitors. 360,000 compounds, 3% hits. AID 485364; further: potency means the concentration at half of the fitted maximal effect; on the % scale 0 is the no-effect control and ±100 the full control effect; nearly all actives have a fitted effect of over 60% in size
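TGR 20 nM + NADPH 100 uM (dispensed conc.), cpd preinc 15 min RT; start with NADPH (500 uM addition) then DTNB (15 mM addition). Kinetic TNB absorbance, 405 nm filter. Four-parameter Hill fit across titration.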
CHX counter – counter-screen hit for Shiga toxin inhibitors, cycloheximide | max response, % | 300,000 compounds, 12% hits | cell reporter, cycloheximide protein synthesis inhibition counterscreen; in the data active means max response mostly above about 13%, no sharp cut-off; inactive means mostly below about 14%; further: read at 38.3 µM for the half of the compounds with a filed dose; 0% is about no effect
FBPA Giardia inh – Giardia lamblia aldolase inhibition; purified Giardia FBPA; Potency, µM (doses to about 59.6 µM), inactives show top-dose activity, negative = inhibition, hits mostly inhibitors; 290,000 compounds, 0.71% hits; AID 2451; further: potency means the concentration at half of the fitted maximal effect; on the % scale 0 is the no-effect control and ±100 the full control effect; nearly all actives have a fitted effect of over 55% in size
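40 nM FBPA preincubated 10 min at RT with compound (up to 57.5 uM final), then substrate plus GAPDH/TPI/NAD/arsenate coupling and diaphorase/resazurin added. Fluorescence read after 20 min at RT, 525/598 nm.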
TbPYK inhibitor – T. brucei pyruvate kinase inhibition; TbPYK enzyme, Kinase-Glo Plus ATP luminescence, 45 min; Potency, µM (titrated, usually from 76.8 µM), for inactives: top-dose activity, negative = inhibition, hits mostly inhibitors; Q57TT1; AID 624173; 410,000 compounds, 0.12% hits; further: potency means the concentration at half of the fitted maximal effect; on the % scale 0 is the no-effect control and ±100 the full control effect; nearly all actives have a fitted effect of over 50% in size
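TbPYK + substrate in 50 mM TEA pH 7.2, 100 mM KCl, 10 mM MgCl2, 0.05% BSA, 0.01% Tween-20; cpd pinned; ADP 130 uM final; 45 min RT; Kinase-Glo Plus 10 min; luminescence endpoint.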
* = called active by the depositor; [ ] = dose if it differs, or a comment. Unless noted, the call rests on the fitted dose curve; in most records, active means well fitted curve in the direction sought with a large enough effect; inconclusive means small, poorly fitted or top-dose-only effect, or another doubt; inactive means no such curve, though single readings can be large; an effect the other way counts as inactive or inconclusive.

`Cc1ccc(C)c(C(C)NC(=O)c2ccc(Br)o2)c1` (centres undefined) gave Shiga toxin inh 25, LmPK inhibitor 3%, Sm TGR inh 35µM*, CHX counter -1, FBPA Giardia inh -4% and TbPYK inhibitor -24%.
For Cc1ccc(CN(Cc2ccco2)C(=S)NCC(=O)NCc2cccnc2)cc1 the results were Shiga toxin inh 13, LmPK inhibitor 8%, Sm TGR inh 0%, CHX counter -3, FBPA Giardia inh inconclusive and TbPYK inhibitor -26%.
CC/C=C\C/C=C\C/C=C\C/C=C\C=C\C(O)CCCC(=O)O (centres undefined) was read as FBPA Giardia inh 2%.
CC(=O)O[C@@H]1C(=O)O[C@H]2[C@@H]1OC(=O)[C@@H]2OC(C)=O was read as TbPYK inhibitor 1%.
`Cc1ccc2c(COC(=O)c3ccccc3OC(F)F)cc(=O)oc2c1` gave Shiga toxin inh 47, LmPK inhibitor 3%, Sm TGR inh 3%, CHX counter 26*, FBPA Giardia inh -17% and TbPYK inhibitor 5%.
For CCN(CC)C(=O)c1ccc2c(c1)N(Cc1ccc(C(F)(F)F)cc1)C(=O)c1ccccc1S2 the results were Sm TGR inh 3% and TbPYK inhibitor 2%.
COc1cccc(OCc2cc(C(=O)N3CCCC3c3ccccn3)no2)c1 (centres undefined) was read as Shiga toxin inh 62*, LmPK inhibitor -7%, Sm TGR inh 2%, CHX counter 70* and TbPYK inhibitor 8%.
`O=C1CC(NS(=O)(=O)c2cccnc2)CN1c1ccc(Cl)cc1` (centres undefined) gave Sm TGR inh -15% and TbPYK inhibitor 1%.
Cn1c(=O)oc2cc(S(=O)(=O)NC(CC(=O)O)c3cccc(Br)c3)ccc21 (centres undefined) was read as Sm TGR inh -13% and TbPYK inhibitor -5%.
COc1ccccc1NC(=O)N(Cc1ccccc1)c1ccccn1 was read as Shiga toxin inh 32*, LmPK inhibitor 9%, Sm TGR inh 5%, CHX counter 10, FBPA Giardia inh -6% and TbPYK inhibitor -9%.
For C=C1CC[C@H](O)C/C1=C/C=C1\CCC[C@]2(C)[C@H]1CC[C@H]2[C@@H](C)CCCC(C)C the results were FBPA Giardia inh -9%[21.7 µM].
CCn1c(-c2ccc(N(C)C)cc2)nc2ccccc21 was read as Shiga toxin inh 73, LmPK inhibitor -14%, Sm TGR inh 6%, CHX counter 23 and TbPYK inhibitor -13%.
O=C1NCCN2CCCC12 (centres undefined) was read as Shiga toxin inh -19, LmPK inhibitor -2%, Sm TGR inh 25µM*, CHX counter -4, FBPA Giardia inh -27% and TbPYK inhibitor -1%.
Screening CC(=O)c1c(C)[nH]c(C(=O)OCCOc2ccccc2)c1C returned Shiga toxin inh 47*, LmPK inhibitor -3%, Sm TGR inh 1%, CHX counter 23, FBPA Giardia inh -1% and TbPYK inhibitor -1%.
COc1cc(C2C(=O)N(C3CCCCCC3)CC(=O)N2CCC2=CCCCC2)ccc1OC(C)C (centres undefined) was read as Sm TGR inh 7% and TbPYK inhibitor -5%.
Screening CN(Cc1ccco1)Cc1ccc(O)c2ncccc12 returned Sm TGR inh 0.71µM* and TbPYK inhibitor -1%.
For O=C(NC(=O)c1c(F)cccc1F)Nc1ccc(Cl)cc1 the results were FBPA Giardia inh 1%.
`O=C(Nc1ccccc1N1CCOCC1)c1ccc(Cl)c(S(=O)(=O)NCc2ccco2)c1` gave Shiga toxin inh 74, LmPK inhibitor 0%, Sm TGR inh 4%, CHX counter 28*, FBPA Giardia inh 2% and TbPYK inhibitor 4%.
O=C(/C=C/c1ccc(F)cc1)N1CCCc2ccccc21 was read as Shiga toxin inh 43*, LmPK inhibitor 3%, Sm TGR inh -6%, CHX counter 38, FBPA Giardia inh 3% and TbPYK inhibitor -3%.
`COc1cccc(C(=O)NC2CCCC2)c1` gave Shiga toxin inh 43, LmPK inhibitor -2%, CHX counter 7, FBPA Giardia inh 0% and TbPYK inhibitor 17%.
`O=c1c2[nH]c3ccccc3c2ncn1C1CCCCC1` gave Shiga toxin inh 47, LmPK inhibitor -3%, Sm TGR inh 2%, CHX counter 26*, FBPA Giardia inh 1% and TbPYK inhibitor 0%.
`COc1ccccc1C(=O)Nc1nnc(SCC(=O)NCC2CCCO2)s1` (centres undefined) gave Shiga toxin inh 115*, LmPK inhibitor -6%, Sm TGR inh -20%, CHX counter 40* and TbPYK inhibitor -1%.
COc1ccc(/C=N/NC(=O)c2cnccn2)cc1O was read as Shiga toxin inh 38*, LmPK inhibitor -15%, Sm TGR inh 4%, CHX counter 65*, FBPA Giardia inh -9% and TbPYK inhibitor -3%.
O=[N+]([O-])c1cc(CN2CCCC2)c2cccnc2c1O was read as Shiga toxin inh -4, LmPK inhibitor -1%, Sm TGR inh -29%, CHX counter -4, FBPA Giardia inh 18µM* and TbPYK inhibitor 2%.
CC(C)c1cnc2c(c1SCc1cccc(F)c1)c(=O)n(C)c(=O)n2C was read as Sm TGR inh 3% and TbPYK inhibitor inconclusive.
`Clc1cccc(NCc2cn3cccnc3n2)c1` gave Shiga toxin inh 18, LmPK inhibitor -13%, Sm TGR inh 11%, CHX counter 27*, FBPA Giardia inh -2% and TbPYK inhibitor -15%.
Screening Cn1c(=O)c(C(=O)COC(=O)c2cc(C(F)(F)F)nc3c(C(F)(F)F)cccc23)c(N)n(Cc2ccccc2)c1=O returned FBPA Giardia inh 3%.
`C/C(=N\NC(=O)c1ccncc1)c1cc2ccccc2o1` gave Shiga toxin inh 14, LmPK inhibitor -2%, Sm TGR inh -3%, CHX counter -1, FBPA Giardia inh -9% and TbPYK inhibitor 1%.
`Cc1nn(CCc2n[nH]c(=S)n2-c2ccc(F)c(Cl)c2)c(C)c1[N+](=O)[O-]` gave Shiga toxin inh -10, LmPK inhibitor inconclusive, Sm TGR inh 19%, CHX counter -3, FBPA Giardia inh -9% and TbPYK inhibitor 6.3µM*.

Bioassay records: PubChem BioAssay, National Center for Advancing Translational Sciences (NCATS)
